ST2 IL33 inh: blocks human ST2 binding to IL-33; Q01638; AlphaLISA ST2-Fc/biotin-IL-33 interaction, 1 h; inhibition, % for hits at 17 µM; actives 2.3% (n = 78,000); in the data active means inhibition above about 30%
Target sequence (Q01638 whole entry, looked up): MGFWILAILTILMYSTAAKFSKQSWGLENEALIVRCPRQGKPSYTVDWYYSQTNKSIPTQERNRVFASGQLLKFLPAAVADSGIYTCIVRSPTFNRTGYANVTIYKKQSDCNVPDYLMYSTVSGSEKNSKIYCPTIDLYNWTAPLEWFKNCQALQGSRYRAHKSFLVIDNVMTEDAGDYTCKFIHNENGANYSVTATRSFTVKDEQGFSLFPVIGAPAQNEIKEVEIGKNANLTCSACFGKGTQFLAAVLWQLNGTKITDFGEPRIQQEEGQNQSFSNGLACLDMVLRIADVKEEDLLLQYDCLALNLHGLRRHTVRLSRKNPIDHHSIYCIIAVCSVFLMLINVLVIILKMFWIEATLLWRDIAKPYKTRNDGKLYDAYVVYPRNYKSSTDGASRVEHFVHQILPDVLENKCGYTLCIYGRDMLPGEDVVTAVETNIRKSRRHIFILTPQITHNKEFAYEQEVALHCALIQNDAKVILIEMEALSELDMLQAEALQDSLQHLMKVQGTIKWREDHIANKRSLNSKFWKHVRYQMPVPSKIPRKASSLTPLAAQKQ
Each line names hits and unclear results; the compound was inactive in the other large screens. The sample as a whole holds a higher share of hits than the screen did.

CC(C)(C)CC(=O)N1C[C@@H]2C[C@H](C1)c1ccc(NS(=O)(=O)c3cccs3)c(=O)n1C2	none
COc1cc(Cl)cc(C2NCCc3[nH]cnc32)c1OC (configuration not stated)	none
C=C[C@H]1CN2CC[C@H]1C[C@@H]2CNC(=O)Nc1cccc(SC)c1	none
COc1ccc(-c2ccc(=O)n3c2[C@@H]2C[C@@H](CN(C(=O)COCC(=O)O)C2)C3)cc1	none
Nc1cc2nc3ccccc3nc2cc1O	ST2 IL33 inh 56.0%
Clc1ccc(CN2CCN(c3ccccc3)CC2)c(Cl)c1	ST2 IL33 inh 91.0%
O=C(Nc1ccc(Br)cc1C(=O)c1ccccc1)c1ccco1	none
Cc1nc(-c2cccs2)cc([C@H]2CN3CC[C@H]2C[C@@H]3COC(=O)Nc2cccc(C(F)(F)F)c2)n1	none
COc1c[nH]c(CN2C[C@H]3C[C@H](O)[C@H](O)C[C@H]3C2)cc1=O	none
Nc1c2c(nc3ccccc13)CCCCC2	none
CCc1ccc2occ(CC(=O)N3CCN(C)C4(CCN(C)CC4)C3)c2c1	none
Fc1ccc(CN2CCN(c3ccccc3)CC2)c(F)c1	none
O=C(NC[C@H]1C[C@@H]2CCN1C[C@@H]2CN1CCSCC1)c1ccco1	none
COCCNC(=S)NC[C@H]1C[C@@H]2CCN1C[C@@H]2CN1C[C@@H]2C[C@H](C1)c1cccc(=O)n1C2	none
Cn1nc(-c2cccs2)cc1[C@H]1CN2CC[C@H]1C[C@@H]2CNC(=O)Nc1cccc(C#N)c1	ST2 IL33 inh 35.0%
COc1ccc(N2CCN(Cc3ccc(OC)c(C)c3)CC2)cc1	ST2 IL33 inh 36.0%
NC(Cc1cc(O)c(O)cc1O)C(=O)O (configuration not stated)	ST2 IL33 inh 95.0%
Cc1o[nH]c(=O)c1CC(N)C(=O)O (configuration not stated)	none
O=S(=O)(NC[C@H]1C[C@@H]2CCN1C[C@@H]2CN1CCN(c2ncccn2)CC1)c1ccccc1	none
CC(C)(C)c1ccc(OCCNc2ccc([N+](=O)[O-])c3cccnc23)cc1	ST2 IL33 inh 55.0%
COc1cc(/C=C/[N+](=O)[O-])c(OC)cc1C	ST2 IL33 inh 42.0%
O=S(=O)(NC[C@H]1C[C@@H]2CCN1C[C@@H]2CN1CCSCC1)c1ccccc1	none
O=C(Cc1ccc(-n2c(=O)[nH]c3ccsc3c2=O)cc1)N1CCN(C2CCCCC2)CC1	none
COc1ccc(N=Cc2cc3c(cc2O)OC(N)=C(C#N)C3c2ccco2)cc1 (configuration not stated)	ST2 IL33 inh 30.0%
S=C(NC[C@H]1C[C@@H]2CCN1C[C@@H]2CN1CCCC1)Nc1ccc(-n2cccn2)cc1	none
N#CC1=C(N)Oc2n[nH]c(-c3ccc(F)cc3)c2C1c1ccc(F)cc1 (configuration not stated)	ST2 IL33 inh 32.0%
Cc1ccc(C)c(N2CCN(Cc3ccccc3O)CC2)c1	none
CCc1ccc(CN2CCN(c3ccccc3OC)CC2)cc1	ST2 IL33 inh 97.0%
CCNC(=O)NC[C@H]1C[C@@H]2CCN1C[C@@H]2c1cc(-c2cccs2)nn1C	none
O=C(Nc1ccc2n(c1=O)C[C@H]1C[C@@H]2CN(C(=O)NC2CCCCC2)C1)c1cnccn1	none
COc1ccc(CN2CCN(CCO)CC2)cc1C	none
c1ccc2c(CN3CCC(N4CCCCC4)CC3)c[nH]c2c1	none
CN(C)c1ccc(CN2CC=C(c3ccc(F)cc3)CC2)cc1	ST2 IL33 inh 40.0%
COc1ccc(C(=O)NC[C@H]2C[C@@H]3CCN2C[C@@H]3c2cc(C3CCCCC3)nn2C)cc1	none
CN1CCc2nc(N)c(C#N)c(-c3ccc(Br)cc3)c2C1	ST2 IL33 inh 34.0%
COc1ccc(CN2CCN(c3ccc(F)cc3)CC2)c(OC)c1	none
CC1CN(c2ccc([N+](=O)[O-])cc2)CC(C)N1 (configuration not stated)	none
Fc1ccc(N2CCN(Cc3ccc(F)c(Br)c3)CC2)cc1	none
Cc1ccc(S(=O)(=O)NC[C@H]2C[C@@H]3CCN2C[C@@H]3CN2CCN(C)CC2)cc1	none
CCCC[C@@H]1CN(C)CC[C@]1(O)c1ccccc1	none
Cc1cc(C)c(C)c(OCC(=O)N2CCN(C)CC2)c1	none
Fc1ccc(CN2CCN(c3ccccc3)CC2)cc1	none
Fc1cccc(CN2CCN(c3cccc(Cl)c3)CC2)c1	none
CN(C)C(=O)c1ccc(-c2cccc3c2CCNC3)nc1	none
COc1ccccc1N1CCN(Cc2cccc(Cl)c2)CC1	none
Cc1ccccc1CN1CCN(c2ccc([N+](=O)[O-])cc2)CC1	ST2 IL33 inh 36.0%
COc1ccc(CCNCc2ccccc2C(F)(F)F)cc1	none
CCSc1nc(CC(=O)N2CCN3CCNC(=O)C3C2)cs1 (configuration not stated)	none
N#CC1=C(N)Oc2n[nH]c(C(F)(F)F)c2C1c1ccc(F)cc1 (configuration not stated)	none
CCN1CCN(Cc2ccc(OC)c(C)c2)CC1	none
Cc1ccc2[nH]cc(CN3C[C@H](N(C)C)C[C@H]3CO)c2c1	none
O=C(O)c1cccc2c1NC(C(=O)O)C1CC(Sc3ccccc3[N+](=O)[O-])C(Cl)C21 (configuration not stated)	ST2 IL33 inh 96.0%
C[Se]C[C@H](N)C(=O)O	none
S=C(NCCN1CCOCC1)NC[C@H]1C[C@@H]2CCN1C[C@@H]2CN1CCN(c2ncccn2)CC1	none
Cn1nc(-c2cccs2)cc1[C@H]1CN2CC[C@H]1C[C@@H]2CNC(=O)N1CCOCC1	none
NS(=O)(=O)c1ccc(NC(=O)c2cccn(Cc3ccc(C(F)(F)F)cc3)c2=O)cc1	none
c1ccc(CN2CCN(c3ccccc3)CC2)cc1	none
Cc1ccc(CN2CCN(c3ccc(Cl)cc3)CC2)cc1	none
CN(N=O)c1ccc(O)c(O)c1	ST2 IL33 inh 69.0%
COc1ccccc1N1CCN(Cc2ccc(Cl)cc2)CC1	none
CC(=O)Nc1ccc(CNC(=O)CN2CC=C(c3cnn(C)c3)CC2)cc1	none
O=C(Nc1ccc(=O)n2c1[C@@H]1C[C@@H](CN(C(=O)c3ccc(F)cc3)C1)C2)c1cccnc1	none
COc1ccc(-c2cc([C@H]3CN4CC[C@H]3C[C@@H]4CNC(=O)Nc3cccc4ccccc34)n(C)n2)cc1OC	none
CCC(C)NC(=O)CN1C(=O)C(C)N=C(c2ccccc2)c2ccccc21 (configuration not stated)	none
CN(C)c1ccc(CN2CCN(c3ccc(F)cc3)CC2)cc1	ST2 IL33 inh 38.0%
O=c1[nH]c2ccccc2c(=O)n1-c1ccccc1	none
CC(=O)c1ccc(OCC(=O)N2CCN(C)C3(CCN(C)CC3)C2)cc1	none
C=CCN(C)C[C@H]1CN2CC[C@H]1C[C@@H]2CNC(=S)NCCN1CCOCC1	none
Fc1ccc(CN2CCN(c3ccccc3Cl)CC2)cc1	none
Fc1ccc(N2CCN(Cc3ccccc3)CC2)cc1	none
COc1ccc(CN2CCN(c3ccccc3)CC2)c(OC)c1	none
COc1ccc(CN2CCN(C)CC2)c(C)c1C	none
COc1ccccc1NC(=O)N1C[C@@H]2C[C@H](C1)c1c(-c3cncnc3)ccc(=O)n1C2	none
N#CC1=C(N)Oc2c(c(=O)oc3ccccc23)C1c1ccc(F)cc1 (configuration not stated)	none
Cc1cccc(N2CCN(Cc3cccc(F)c3)CC2)c1C	none
O=[N+]([O-])c1cccc(CN2CCN(c3ccc(Cl)cc3)CC2)c1	ST2 IL33 inh 47.0%
Cc1ccccc1N1CCN(Cc2ccc(Cl)cc2)CC1	none
COCc1cn(C[C@H]2CC3CCN2C[C@@H]3C(=O)Nc2ccccc2)nn1 (some centres not stated)	none
COc1ccc(N2CCN(Cc3ccc(Cl)cc3Cl)CC2)cc1	ST2 IL33 inh 36.0%
COC(=O)c1ccc(NC(=O)c2cccn(Cc3ccc(Br)cc3)c2=O)cc1	none
CN(C)Cc1cn(C[C@H]2C[C@@H]3CCN2C[C@@H]3C(=O)N(C)C)nn1	none
COc1ccccc1-c1cc([C@H]2CN3CC[C@H]2C[C@@H]3CNC(=O)C2CCCCC2)n(C)n1	none

High-throughput results from PubChem.
